# Measured values as given in PubChem BioAssay (NCI).
# About 83,000 compounds went through this panel and 20% of them were active in at least one assay; those are over-represented in the sample as a whole.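 Each cell line was grown in a 96-well plate and treated with one concentration of compound for 48 hours. Values below 10 were considered active.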 Calls of active or inactive are those of the source.
# System: OVCAR-8 ovarian
# Assay: NCI-60 one-dose screen, 48 h (100 = growth as untreated, 0 = no growth, -100 = all killed)
# Conditions: 10 µM
row,SMILES,growth
1,Oc1cccc(-c2nc3sccn3c2-c2ccncn2)c1,102% (inactive)
2,CCOC(=O)c1cc(C(=O)c2cc(OC)c(OC)c(OC)c2)n2ccc(-c3cc[n+](CC(=O)c4cc(OC)c(OC)c(OC)c4)cc3)cc12,7.09% (active)
3,C[C@H]1[C@H](OC(=O)CCC(=O)O)O[C@@H]2O[C@]3(C)CC[C@H]4[C@H](C)CC[C@@H]1[C@@]24OO3,23.4% (inactive)
4,COc1ccc(C(=O)N/N=C/c2cc(C(F)(F)F)ccc2Cl)cc1,102% (inactive)
5,COc1ccc(-c2cc(-c3ccc(Cl)cc3)nc(SCCCC(=O)NO)n2)cc1OC,13.5% (inactive)
6,CCC(=O)OC1CCC2C3CCC(=O)OC3C(C)(CCC(=O)O)CC12C (configuration not stated),61.4% (inactive)
7,OCC1OC(n2ccc3c(NO)ncnc32)C(O)C1O (configuration not stated),-32.5% (active)
8,CC(C)(C)c1ccc(S(=O)(=O)N[C@H]2CC[C@H]3[C@@H]4CCc5cc(O)c([N+](=O)[O-])cc5[C@H]4CC[C@]23C)cc1,59.6% (inactive)
9,COc1cc(-c2nn(-c3cccc(NC(=O)CCNc4ccc(N5CCOCC5)cc4)c3)cc2-c2ccncc2)ccc1Cl,7.74% (active)
10,COc1cc(-c2nn(-c3cccc(NC(=O)CN4CCOCC4)c3)cc2-c2cccnc2)ccc1Cl,76.4% (inactive)
11,O=C(CCCSc1nc(-c2ccccc2)cc(-c2ccc(Cl)cc2)n1)NO,14.2% (inactive)
12,CC(C)N(CCOc1cccc(-c2nc3sccn3c2-c2ccnc(S(C)(=O)=O)n2)c1)C(C)C,79.2% (inactive)
13,O=C(CCC(C(=O)c1ccccc1)c1ccccc1)c1ccccc1 (configuration not stated),95.3% (inactive)
14,COc1ccc(-c2csc(NC(=O)c3ccc(Cc4n[nH]c(=O)c5cccnc45)cc3)n2)cc1,93.8% (inactive)
15,COc1cc(-c2nn(-c3cccc(NC(=O)CCN4CCN(Cc5ccccc5)CC4)c3)cc2-c2ccncc2)ccc1Cl,12.7% (inactive)
16,COc1cc2cc(Oc3ccc(NC(=O)c4cc(C(F)(F)F)cc(C(F)(F)F)c4)cc3)c(C)nc2cc1OC,48.2% (inactive)

row,SMILES,growth
1,C[C@]12CCC3c4ccc(O)cc4C[C@@H](CCCCCCCCCS(=O)CCCC(F)(F)C(F)(F)F)C3C1CC[C@@H]2O (some centres not stated),77.7% (inactive)
2,Cc1cc(Cl)ccc1Nc1nc(C(F)(F)F)ccc1C(=O)N/N=C/c1cccc(O)c1,62.6% (inactive)
3,COc1cc(C(=O)/C=C/c2c[nH]c3ccccc23)cc(OC)c1OC,15.9% (inactive)
4,CCOC(=O)CC(S(=O)(=O)c1ccccc1)S(=O)(=O)c1ccccc1,103% (inactive)
5,CCNCC(=O)Nc1ccc(C(=O)OCC)cc1,103% (inactive)
6,CCCc1cn(CC(=O)Nc2nc3ccccc3s2)nn1,100% (inactive)
7,COc1cc2cc(Oc3ccc(NC(=O)Nc4ccc(Cl)c(C(F)(F)F)c4)cc3)c(C)nc2cc1OC,7.34% (active)
8,COc1cc(/C=C2\CCCC3=C2NC(N)=NC3c2cc(OC)c(OC)c(OC)c2)cc(OC)c1OC (configuration not stated),-35.8% (active)
9,COc1ccc(-c2cc(-c3ccc(Cl)cc3)nc(SCCCCCCC(=O)NO)n2)cc1OC,51.5% (inactive)
10,COc1cc2ncnc(NC3CCC(O)CC3)c2cc1OC (configuration not stated),97.4% (inactive)
11,COc1cc(C)ccc1Oc1nc(Nc2ccc(N3CCOCC3)cc2)ncc1NC(=O)Nc1cc(C(F)(F)F)cc(C(F)(F)F)c1,44.3% (inactive)
12,CCC(C)[C@H](NC(C)=O)C(=O)N[C@@H](CCCNC(=N)N)C(=O)N[C@@H](CCCCN)C(=O)N[C@@H](CC1CCC(O)CC1)C(=O)NC(C(=O)N[C@@H](CCSC)C(=O)N[C@@H](CCCNC(=N)N)C(=O)N[C@@]1(C)CCC/C=C\CCC[C@@](C)(C(=O)NC(C(=O)N[C@@H](CCC(=O)O)C(=O)N[C@@H](CC(C)C)C(=O)N[C@H](C(=O)N[C@@H](CCC(=O)O)C(N)=O)C(C)C)[C@@H](C)O)NC(=O)[C@H](CCC(N)=O)NC(=O)[C@H](CC(C)C)NC(=O)[C@H](CC(C)C)NC1=O)[C@@H](C)O (some centres not stated),98.4% (inactive)
13,CN1C(=O)C2(Nc3cc(Cl)ccc3S2)c2cc(Cl)ccc21 (configuration not stated),97.4% (inactive)
14,CC(=O)Nc1ccc2c(c1)C(=O)c1cccc(C(=O)O)c1-2,106% (inactive)
15,O=C(CNc1nnc(-c2cccnc2SCc2ccccc2)s1)Nc1nc(Cl)cc(Cl)n1,118% (inactive)
16,CCOC(=O)c1cc(C(=O)c2cc(OC)c(OC)c(OC)c2)n2nc(C)ccc12,25.4% (inactive)
